# Records with an inconclusive call do not appear. Active and inactive are the calls of the source. Rule for the calls, unless noted: active = hit-call score of the fitted dose curve at least 0.9, where 1 is the maximum; inactive = score below 0.9.
# What was measured:
# [1] = biological target: Cellular tumor antigen p53 (Homo sapiens) (UniProt P04637); experiment: TOX21_p53_BLA_p2_ratio: Tox21 HCT-116 p53 Agonism Beta-lactamase Assay, Ratio, Phase 2 (AID 2283592; active = hit-call score of the fitted dose curve at least 0.9, where 1 is the maximum)
# Cellular tumor antigen p53 (Homo sapiens), sequence (P04637 whole entry, looked up): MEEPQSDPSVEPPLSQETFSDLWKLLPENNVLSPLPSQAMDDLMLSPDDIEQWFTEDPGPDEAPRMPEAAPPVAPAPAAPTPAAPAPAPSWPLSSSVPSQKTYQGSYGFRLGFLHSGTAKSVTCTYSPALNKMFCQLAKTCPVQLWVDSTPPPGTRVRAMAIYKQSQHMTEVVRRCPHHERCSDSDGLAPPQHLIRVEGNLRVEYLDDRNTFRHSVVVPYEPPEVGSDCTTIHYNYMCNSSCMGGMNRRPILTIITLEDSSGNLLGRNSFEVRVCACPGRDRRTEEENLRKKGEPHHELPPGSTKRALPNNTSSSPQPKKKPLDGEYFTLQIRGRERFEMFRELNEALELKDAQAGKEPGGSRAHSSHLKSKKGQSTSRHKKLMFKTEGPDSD
# Outline: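 Cleaved-to-uncleaved substrate ratio (460 vs 530 nm) measured in HCT116 cells with an inducible beta-lactamase reporter linked to p53 activity. Compounds incubated 16 h at 37C before 2 h room-temperature CCF4-AM loading.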
# [2] = TOX21_p53_BLA_p3_viability: Viability Assessment in the Tox21 HCT-116 p53 Agonism Beta-lactamase Assay, Phase 3 (AID 2283593; active = hit-call score of the fitted dose curve at least 0.9, where 1 is the maximum;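 note: cells exposed to compound for 16 h before reading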)
# Outline: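 HCT-116 cells (4000/well) rested 5 h at 37C, then got DMSO compounds by pin tool (217-fold dilution) for 16 h at 37C, 5% CO2. After the bla read, CellTiter-Glo was added and luminescence read at 30 min, room temperature.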
# [3] = biological target: Cellular tumor antigen p53 (Homo sapiens) (UniProt P04637); experiment: TOX21_p53_BLA_p3_ratio: Tox21 HCT-116 p53 Agonism Beta-lactamase Assay, Ratio, Phase 3 (AID 2283596; active = hit-call score of the fitted dose curve at least 0.9, where 1 is the maximum)
# Outline: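 Cells were seeded at 4000/well, rested 5 h at 37C, then dosed with DMSO compound solutions (217-fold dilution) for 16 h. CCF4-AM substrate was loaded for 2 h at room temperature, and the 460/530 nm emission ratio was fitted for gain of signal versus DMSO.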
# [4] = TOX21_p53_BLA_p4_viability: Viability Assessment in the Tox21 HCT-116 p53 Agonism Beta-lactamase Assay, Phase 4 (AID 2283597; active = hit-call score of the fitted dose curve at least 0.9, where 1 is the maximum;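 note: hits lower the luminescence signal meaning cytotoxicity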)
# Outline: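 Viability is taken as cellular ATP: after 16 h compound exposure of HCT116 cells and a 2 h room-temperature CCF4-AM substrate step, CellTiter-Glo reagent is added and luminescence is measured 30 min later.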
# [5] = biological target: Cellular tumor antigen p53 (Homo sapiens) (UniProt P04637); experiment: TOX21_p53_BLA_p5_ratio: Tox21 HCT-116 p53 Agonism Beta-lactamase Assay, Ratio, Phase 5 (AID 2283599; active = hit-call score of the fitted dose curve at least 0.9, where 1 is the maximum)
# Outline: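 HCT-116 cells carrying a p53-inducible beta-lactamase reporter were seeded at 4000 cells/well and dosed after 5 h with compound in DMSO (217-fold dilution). After 16 h at 37C, CCF4-AM substrate was added for 2 h, and the 460/530 nm emission ratio was scored as gain-of-signal versus DMSO.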
# [6] = biological target: Cellular tumor antigen p53 (Homo sapiens) (UniProt P04637); experiment: TOX21_p53_BLA_p4_ratio: Tox21 HCT-116 p53 Agonism Beta-lactamase Assay, Ratio, Phase 4 (AID 2283601; active = hit-call score of the fitted dose curve at least 0.9, where 1 is the maximum)
# Outline: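 HCT116 cells carrying an inducible beta-lactamase reporter were plated at 4000 cells/well, rested 5 h, then exposed to compounds in DMSO (217-fold dilution) for 16 h at 37C. CCF4-AM substrate was loaded 2 h at room temperature; 460/530 nm emission ratio scored gain-of-signal versus DMSO.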
# [7] = CCTE_Shafer_MEA_dev_firing_rate_mean: CCTE's Neural Network Formation Assay for Mean Firing Rate, Shafer Lab (AID 2284031)
# Outline: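 Extracellular spike frequency, AUC over DIV 5–12 recordings, in rat cortical neuron MEA cultures dosed from plating; loss direction vs DMSO.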
# [8] = CCTE_Shafer_MEA_dev_per_burst_spike_percent: CCTE's Neural Network Formation Assay for Percent of Spikes in a Burst, Shafer Lab (AID 2284032)
# Outline: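 Value is trapezoidal AUC over recordings on days 5, 7, 9 and 12 of the well-mean fraction of spikes falling in single-electrode bursts; rat cortical cultures exposed continuously from plating, treatment renewed DIV 5 and 9, fitted downward against DMSO.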
# [9] = CCTE_Shafer_MEA_dev_active_electrodes_number: CCTE's Neural Network Formation Assay for Number of Active Electrodes, Shafer Lab (AID 2284040; active = hit-call score of the fitted dose curve at least 0.9, where 1 is the maximum;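 note: potency for loss of active electrodes versus DMSO so lower counts are hits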)
# Outline: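 Developing rat cortical networks on MEAs, exposed DIV 0–12. Value is the AUC of active-electrode counts (≥5 spikes/min) from days 5, 7, 9, 12, relative to DMSO.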
# [10] = CCTE_Shafer_MEA_dev_burst_rate: CCTE's Neural Network Formation Assay for Burst Rate, Shafer Lab (AID 2284042)
# Outline: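 Cells plated, treated day 0; recorded DIV 5, 7, 9, 12; fed and re-treated DIV 5, 9. Endpoint: bursts per recording time, active-electrode well mean, trapezoidal AUC, fitted in decreasing direction against DMSO baseline.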
# [11] = CCTE_Shafer_MEA_dev_per_burst_interspike_interval: CCTE's Neural Network Formation Assay for Burst Interspike Interval, Shafer Lab (AID 2284044)
# Outline: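 Developmental network-formation MEA in primary rat cortical cultures with exposure spanning days 0–12. Within-burst ISI is averaged per well and integrated across recording days by area under the curve, with DMSO as negative control baseline.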
# [12] = CCTE_Shafer_MEA_dev_burst_duration_mean: CCTE's Neural Network Formation Assay for Mean Burst Duration, Shafer Lab (AID 2284045)
# Outline: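 Network-formation assay in primary rat cortical neurons; treatment spans twelve days of development. Mean burst duration per well is integrated by trapezoidal AUC and fitted in the loss-of-signal direction against DMSO baseline.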
# [13] = CCTE_Shafer_MEA_dev_interburst_interval_mean: CCTE's Neural Network Formation Assay for Mean Interburst Interval, Shafer Lab (AID 2284046);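 note: well-mean interburst interval of bursting electrodes as AUC over four recording days; curve fitted for decrease in interburst interval relative to DMSO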
# Outline: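 Developing rat cortical networks on 48-well MEAs receive compound from the day of plating. Burst intervals from each active electrode are averaged per well, and AUC over the recording days is fitted in the negative direction against DMSO.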
# [14] = CCTE_Shafer_MEA_dev_inter_network_spike_interval_mean: CCTE's Neural Network Formation Assay for Mean Inter-network Spike Interval, Shafer Lab (AID 2284047)
# Outline: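 Rat cortical cultures, 1.5 x 10^5 cells/well on 48-well MEA plates; continuous exposure days 0–12, medium and compound refreshed DIV 5, 9. Mean time between consecutive network-spike peaks; AUC across DIV 5/7/9/12; DMSO baseline, negative fitting direction.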
# [15] = CCTE_Shafer_MEA_dev_network_spike_number: CCTE's Neural Network Formation Assay for Number of Network Spikes, Shafer Lab (AID 2284048);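 note: synchronized bursts across electrodes counted on days 5 7 9 12 and integrated as AUC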
# Outline: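 Extracellular recordings from 16-electrode wells track network formation in rat cortical cultures under continuous treatment from plating. The endpoint is network spike number, expressed as AUC across DIV 5–12 relative to DMSO vehicle.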
# [16] = CCTE_Shafer_MEA_dev_network_spike_peak: CCTE's Neural Network Formation Assay for Mean Number of Electrodes in Network Spike, Shafer Lab (AID 2284049);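 note: fitted for loss of signal meaning fewer electrodes in network spikes than DMSO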
# Outline: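 Continuous 12-day exposure of rat cortical cultures, starting at plating, on MEA plates. Endpoint: electrodes participating in network-spike peaks, AUC across DIV 5–12, DMSO as negative control.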
# [17] = CCTE_Shafer_MEA_dev_spike_duration_mean: CCTE's Neural Network Formation Assay for Mean Spike Duration, Shafer Lab (AID 2284051);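 note: mean network spike duration pooled as area under curve over DIV 5 to 12 recordings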
# Outline: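 Readout is the average length of network spikes, clustered firing across electrodes, summed over DIV 5, 7, 9 and 12 as area under the curve. Neurons from rat cortex developed networks on MEA plates under continuous 12-day exposure.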
# [18] = CCTE_Shafer_MEA_dev_network_spike_duration_std: CCTE's Neural Network Formation Assay for Standard Deviation of Network Spike Duration, Shafer Lab (AID 2284052);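 note: area under curve of spike duration SD across recording days 5 to 12; hits are decreases in network spike duration SD versus DMSO vehicle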
# Outline: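 Read-out is the trapezoidal area-under-the-curve across recordings made on days 5, 7, 9 and 12, fitted in the negative direction against DMSO baseline. Neurons were primary rat cortical cells treated from day 0, with treatment renewed at each feed.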
# [19] = CCTE_Shafer_MEA_dev_per_network_spike_spike_number_mean: CCTE's Neural Network Formation Assay for Mean Number of Spikes in a Network Spike, Shafer Lab (AID 2284053)
# Outline: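 Continuous twelve-day exposure of developing rat cortical networks grown over 16 microelectrodes per well; spontaneous firing is captured at four time points, and the per-network-spike spike number is integrated over development by trapezoidal AUC.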
# [20] = CCTE_Shafer_MEA_dev_per_network_spike_spike_percent: CCTE's Neural Network Formation Assay for Percent of Spikes in a Network Spike, Shafer Lab (AID 2284054)
# Outline: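 Developing networks of rat cortical neurons are dosed at day 0 and recorded extracellularly four times up to day 12. The endpoint is the area under the curve of percent spikes in network spikes, fitted in the negative direction relative to DMSO.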
# [21] = CCTE_Shafer_MEA_dev_LDH: CCTE's Lactate Dehydrogenase Assay for Cytotoxicity in the Neural Network Formation Assay, Shafer Lab (AID 2284068; active = hit-call score of the fitted dose curve at least 0.9, where 1 is the maximum;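 note: exposure for twelve days from plating with re-dosing on DIV 5 and 9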)
# Outline: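 Cytotoxicity companion to network-formation recordings: rat cortical neurons received compound over 12 days of development, re-dosed at DIV 5 and 9 feeds. Viability was inferred from LDH enzyme activity relative to DMSO.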
# [22] = CCTE_Shafer_MEA_dev_AB: CCTE's Alamar Blue Assay for Cytotoxicity in the Neural Network Formation Assay, Shafer Lab (AID 2284083; active = hit-call score of the fitted dose curve at least 0.9, where 1 is the maximum;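 note: resazurin reduction fluorescence as viability of cultured neurons; twelve days of exposure from plating with re-dosing on DIV 5 and 9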)
# Outline: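 Fluorescent resazurin reduction serves as the viability read-out, with DMSO as negative control and baseline. Cells were primary rat cortical neurons grown on MEA plates and dosed from day 0 to day 12, treatment renewed on DIV 5 and 9.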
# [23] = CCTE_Shafer_MEA_dev_mutual_information_norm: CCTE's Neural Network Formation Assay for Mutual Information Normalization, Shafer Lab (AID 2284091)
# Outline: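 Exposure of primary rat cortical neurons began at plating and ran to DIV 12, with full media and treatment renewal after DIV 5 and 9 recordings. Mutual information AUC (DIV 5–12) was analysed for loss versus DMSO.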
# [24] = CCTE_Shafer_MEA_dev_correlation_coefficient_mean: CCTE's Neural Network Formation Assay for Mean Correlation Coefficient, Shafer Lab (AID 2284093)
# Outline: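 Read-out: well-mean correlation coefficient of spike trains between electrode pairs, collapsed over four recording days as trapezoidal area-under-the-curve. Developing rat cortical neuron networks grown on MEAs received test chemical continuously from plating.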
# [25] = UKN2_HCS_IMR90_neural_migration: University of Konstanz (UKN) Leist Lab Neural Crest Cell Migration Assay in human induced IMR90 Pluripotent Stem Cells (UKN2) (AID 2284204); details: actives raise or lower the signal
# Outline: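 Using a 96-well stopper format with PLO/laminin/fibronectin coating, neural crest cells from iPSC migrate in cytokine-supplemented N2-S medium; after 24 h, chemicals are applied for a further 24 h, then cells are imaged after dye staining.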
# [26] = IUF_NPC1b_proliferation_BrdU_72hr: Leibniz Research Institute for Environmental Medicine (IUF) 72-hour Neural Progenitor Cell Bromodeoxyuridine (BrdU) Proliferation Assay (NPC1b) (AID 2284207)
# Outline: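 Neural progenitor spheres of human fetal origin are treated for three days; BrdU added for the last 16 h is quantified by luminescence ELISA, with DMSO as baseline and EGF/FGF omission as positive control.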
# [27] = IUF_NPC1a_proliferation_area_72hr: Leibniz Research Institute for Environmental Medicine (IUF) 72-hour Neural Progenitor Cell Proliferation Area Assay (NPC1a) (AID 2284208)
# Outline: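 Proliferation is scored as sphere area gain in primary human fetal neural progenitors treated for 72 h in EGF/FGF-containing medium. Viability, LDH and BrdU readouts come from the same wells.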
smiles,measurement,setting,value
[Cl-].[Cl-].[NH2-].[NH2-].[Pt+4],outcome,[1],inactive
same,outcome,[2],inactive
same,outcome,[3],inactive
same,outcome,[4],inactive
same,outcome,[5],inactive
same,outcome,[6],inactive
same,outcome,[7],inactive
same,outcome,[8],inactive
same,AC50,[9],10.4 µM (active)
same,outcome,[10],inactive
same,outcome,[11],inactive
same,outcome,[12],inactive
same,outcome,[13],inactive
same,outcome,[14],inactive
same,outcome,[15],inactive
same,AC50,[16],9.92 µM (active)
same,outcome,[17],inactive
same,outcome,[18],inactive
same,outcome,[19],inactive
same,outcome,[20],inactive
same,AC50,[21],81 µM (active)
same,outcome,[22],inactive
same,outcome,[23],inactive
same,outcome,[24],inactive
same,outcome,[25],inactive
same,AC50,[26],5.68 µM (active)
same,AC50,[27],34.9 µM (active)

# — PubChem BioAssay (EPA / NIEHS)
